Laboratory results as given in PubChem BioAssay AID651819 (National Center for Advancing Translational Sciences (NCATS), 2012).
Where “and” joins values, the source holds several entries; their conditions need not be identical. Equal entries are not always repeated. Out of some 360,000 compounds screened, about 1,100 (0.31%) were called active. Cut-off read from the data, not from the text of the source: active = activity change below about -30%; inactive = the rest. The list comes from a sample in which actives are over-represented; it also holds similar structures and randomly drawn compounds.

What follows are molecules tested on cytosolic chaperonin (CCT/TRiC complex) (assay: High-Throughput Screening for Modulators of Cytosolic Chaperonin Activity). Conditions: purified chaperonin ATPase assay, HTRF ADP detection, 30 min; stronger effect = lower value.
Summary of the method: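 TRiC (40 or 20 nM final, by batch activity) in 30 mM Tris pH 7.4, 100 mM KCl, 5 mM MgCl2, 1 mM DTT was treated with compound at 76 uM single dose, then 10 uM ATP, 30 min at 37 °C. ADP was read by HTRF Transcreener.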
% is set by controls: 0 for no effect and ±100 for the full control effect.

Question: For COc1ccc(NC(=O)CSc2nnnn2-c2cccc(OC)c2)cc1, which activity change is on record?
Answer: 1.8% (inactive)

Question: Which activity change does the source give for CC(C)N1C(=O)C2C(C(=O)NC3CCCCC3)C3C=CC2(O3)C1C(=O)NC1CCCC1 (configuration not stated) here?
Answer: -2.56% (inactive)

Question: With Cc1c(O)c(C)c2c(c1O)C(=O)C[C@@H](c1ccccc1)O2 as the molecule, how does the activity change read?
Answer: -31.9% (active)

Question: For O=C(Nc1cccnc1Oc1ncnc2cc(Cl)ccc12)c1ccc(F)cc1, which activity change is on record?
Answer: 1.03% (inactive)

Question: COC(=O)C[C@H]1C[C@@H]2c3cc(N(C)C)ccc3O[C@@H]2[C@H](CO)O1 was tested. Which activity change did it give?
Answer: -1.3% (inactive)

Question: How did the activity change turn out when Cc1ccccc1CNC(=O)CCC(=O)N1Cc2ccccc2Oc2ncccc21 was run?
Answer: -84.3% (active)

Question: For Cc1cc(OC(=O)c2ccc(OC(C)C)cc2)c([N+](=O)[O-])c(=O)[nH]1, which activity change is on record?
Answer: -0.062% (inactive)

Question: CNC[C@H](CC1CCCCC1)NC[C@H](NCCC1CCCC1)[C@H](C)O was tested. Which activity change did it give?
Answer: -0.857% (inactive)

Question: For CCCCCCn1cc(C(=O)O)c(=O)c2cc(F)c(N3CCCCC3)cc21, which activity change is on record?
Answer: -2.93% (inactive)

Question: With COc1ccc(NC(=O)C(=O)NCC(=O)Nc2cccc(C(F)(F)F)c2)cc1 as the molecule, how does the activity change read?
Answer: -44.8% (active)

Question: With O=C(CC(n1cncn1)C(Cl)(Cl)Cl)c1ccc([N+](=O)[O-])cc1 (configuration not stated) as the molecule, how does the activity change read?
Answer: -37.2% (active)

Question: With COCc1ccc(C(=O)NC2CC(C)(C)Cc3c2cnn3-c2ccc(C)cc2)o1 (configuration not stated) as the molecule, how does the activity change read?
Answer: -1.13% (inactive)

Question: Which activity change does the source give for Nc1nc(Nc2ccccc2F)nc(NC2CCCCC2)c1[N+](=O)[O-] here?
Answer: -0.808% (inactive)

Question: With O=C(CCN1C(=O)[C@@H]2Cc3ccccc3CN2C1=O)NCc1ccccc1 as the molecule, how does the activity change read?
Answer: -37.1% (active)

Question: With CN(C)S(=O)(=O)c1cccc(-c2nn(-c3ccccc3)cc2/C=C2\SC(=S)N(CC(=O)O)C2=O)c1 as the molecule, how does the activity change read?
Answer: -61.8% (active)

Question: How did the activity change turn out when CCN1C(=NCc2ccc(OC)cc2)N[C@@H](CCc2ccccc2)[C@H](C(=O)NCc2ccc(OC)cc2)[C@H]1C was run?
Answer: -0.204% (inactive)

Question: For CC(C)N(C(=O)Cn1c(SCC(=O)N2CCN(c3ccccc3)CC2)nc2ccccc21)C(C)C, which activity change is on record?
Answer: -3.64% (inactive)

Question: How did the activity change turn out when CCc1nc2sc3c(Cl)ncnc3c2c2c1CCCC2 was run?
Answer: -2.15% (inactive)

Question: CC(=O)Nc1ccc(S(=O)(=O)NCC2CCC(C(=O)NCCc3ccccc3)CC2)cc1 (configuration not stated) was tested. Which activity change did it give?
Answer: -1.57% (inactive)

Question: Which activity change does the source give for O=C(Cn1c[n+](CC(=O)c2ccc([N+](=O)[O-])cc2)cn1)c1ccc([N+](=O)[O-])cc1 here?
Answer: 1.85% (inactive) and -0.852% (inactive)

Question: How did the activity change turn out when CC(=O)c1ccc(NC(=O)CCc2nnc3ccc(NCc4ccco4)nn23)cc1 was run?
Answer: -1.16% (inactive)

Question: COC(=O)c1sccc1N/N=C(\C)c1ccc(F)c(Cl)c1 was tested. Which activity change did it give?
Answer: 0.343% (inactive)

Question: With CCOC1CS(=O)(=O)CC1OCC (configuration not stated) as the molecule, how does the activity change read?
Answer: 0.485% (inactive)

Question: For CC(O)(c1cccc(F)c1)c1nc(-c2ccc3c(c2)OCO3)cs1 (configuration not stated), which activity change is on record?
Answer: -0.833% (inactive)

Question: With CC(C)c1cccc(-c2csc(C(O)c3ccccc3)n2)c1 (configuration not stated) as the molecule, how does the activity change read?
Answer: -0.363% (inactive)

Question: For C/C(CC(=O)Nc1cccc(C(F)(F)F)c1)=N\NC(=O)C(=O)NCC(C)C, which activity change is on record?
Answer: -0.0398% (inactive)

Question: For Cc1n[nH]c(=O)n1-c1ccc(C(C)C)cc1, which activity change is on record?
Answer: 0.471% (inactive)

Question: Which activity change does the source give for CCc1cc(CNC(=O)CC2C(=O)NCCN2CC2CCCCC2)on1 (configuration not stated) here?
Answer: -0.174% (inactive)

Question: For CC(Cc1cccs1)N(Cc1ccc(Cl)cc1)C(=O)c1ccncc1 (configuration not stated), which activity change is on record?
Answer: 1.98% (inactive)

Question: How did the activity change turn out when Cc1occc1C(=O)Nc1cccc(S(=O)(=O)N2CCOCC2)c1 was run?
Answer: -3.31% (inactive)

Question: Which activity change does the source give for CC(C)NC(=O)CCCn1c(=S)[nH]c2cc3c(cc2c1=O)OCO3 here?
Answer: -1.56% (inactive)

Question: How did the activity change turn out when O=C(NCCCN1CCOCC1)c1cc(-c2ccccc2F)no1 was run?
Answer: 1.6% (inactive)

Question: How did the activity change turn out when CC(=O)c1c(C)[nH]c(C(=O)COc2ccc3c(C)cc(=O)oc3c2)c1C was run?
Answer: -0.599% (inactive)

Question: Which activity change does the source give for CCc1ccc(/C=N/NC(=O)c2ccc(OC3CCCC3)cc2)s1 here?
Answer: -13.3% (inactive)

Question: Which activity change does the source give for CC1=C(C(=O)OC(C)(C)C)C(c2ccc(Br)cc2)NC(=O)N1CCCC(=O)O (configuration not stated) here?
Answer: -0.201% (inactive)

Question: For CN(c1ccccc1)S(=O)(=O)c1ccc(C(=O)NCc2cccnc2)cc1, which activity change is on record?
Answer: 0.104% (inactive)

Question: For CC(CO)(CO)NC(=O)c1ccc(=O)[nH]n1, which activity change is on record?
Answer: 1.59% (inactive)

Question: For O=C(Nc1ccc(Br)cc1)c1cc(S(=O)(=O)Nc2ccccn2)ccc1Cl, which activity change is on record?
Answer: -1.07% (inactive)

Question: With COC(=O)CN(c1nc(C)c(Cl)c(OC)n1)S(=O)(=O)c1ccc(C)cc1 as the molecule, how does the activity change read?
Answer: 2.28% (inactive)

Question: Which activity change does the source give for O=C(NCCCN1CCCCCC1)C1CC(=O)N(C2CCCC2)C1 (configuration not stated) here?
Answer: -44.9% (active)

Question: Cc1noc(C)c1S(=O)(=O)N1CCCC(C(=O)Nc2nccs2)C1 (configuration not stated) was tested. Which activity change did it give?
Answer: -0.498% (inactive)

Question: Which activity change does the source give for CCc1ccc(C(=O)N2CCN(S(=O)(=O)c3sc(C(=O)O)c(C)c3C(=O)O)CC2)cc1 here?
Answer: -1.96% (inactive)

Question: With O=C(O)c1ccccc1-c1ccccc1C(=O)NCc1cccnc1 as the molecule, how does the activity change read?
Answer: -1.06% (inactive)

Question: Which activity change does the source give for CCOC(=O)[C@@H]1[C@H]2COc3ccc(Br)cc3[C@H]2N2C(=O)N(c3ccc(Cl)cc3)C(=O)[C@@]12C here?
Answer: -1.17% (inactive)

Question: Which activity change does the source give for Cc1ccc2c(c1)N(C(=O)CCC(=O)NCc1cccnc1)CCO2 here?
Answer: -3.52% (inactive)

Question: O=C(CCCCCn1c(=S)[nH]c2ccsc2c1=O)NC1CCCCC1 was tested. Which activity change did it give?
Answer: -30.8% (active)

Question: OC(c1ccccc1)c1nc(-c2cnc3ccccc3c2)cs1 (configuration not stated) was tested. Which activity change did it give?
Answer: -40.1% (active)

Question: CN(C(=O)c1cccc(OC2CCN(S(=O)(=O)N(C)C)CC2)c1)C1CCOC1 (configuration not stated) was tested. Which activity change did it give?
Answer: -4.71% (inactive)

Question: For CC(=O)c1c(C)n(-c2ccc(N(C)C)cc2)c2ccc(OCC(N)=O)cc12, which activity change is on record?
Answer: 0.0827% (inactive)

Question: Which activity change does the source give for O=C(NCCCN1CCCCC1)C1CC(=O)N(CCc2ccccc2)C1 (configuration not stated) here?
Answer: 0.88% (inactive)

Question: How did the activity change turn out when COC(=O)c1ccc(-n2cnc3ccccc32)nc1 was run?
Answer: -67.7% (active)

Question: Which activity change does the source give for Cc1ccc2nc(SCC(=O)NC3CCCC3)[nH]c2c1 here?
Answer: -1.34% (inactive)

Question: Which activity change does the source give for O=C(NCc1ccncc1)C(=O)NCC1OCCN1S(=O)(=O)c1ccc(Br)cc1 (configuration not stated) here?
Answer: -45.4% (active)

Question: CC1(C)CC[C@]2(C(=O)O)CC[C@]3(C)C(=CCC4[C@@]5(C)CC[C@H](O)C(C)(C)C5[C@H](O)C[C@]43C)[C@@H]2C1 (some centres not stated) was tested. Which activity change did it give?
Answer: 0.294% (inactive)

Question: With Cc1nc(SCC(=O)NC2CCCC2)[nH]c(=O)c1C as the molecule, how does the activity change read?
Answer: -0.123% (inactive)

Question: Which activity change does the source give for Cc1ccc(CN2CC(C(=O)NNC(=O)Cn3ccc(C(F)(F)F)n3)CC2=O)cc1 (configuration not stated) here?
Answer: -2.29% (inactive)

Question: How did the activity change turn out when CCc1ccc(S(=O)(=O)NCC(O)COc2ccc(OC)cc2)cc1 (configuration not stated) was run?
Answer: 2.49% (inactive)
